# Measured values: the supplement of paper PMC8975748
# Where a name gives a salt, the structure may show the parent alone. ± gives the standard deviation of the averaged measurements.
# Assays:
# [1] = system: Saccharomyces cerevisiae BY4741 SeMeCo community; assay: mean cell size (pixel area) (pixels); higher = larger cells; settings: 10 µM; 24 h; SM minimal medium
# In short: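 Mean cell pixel area per well was measured in a four-plasmid fluorescent community of Saccharomyces cerevisiae BY4741, where every plasmid complements one auxotrophy and carries a fluorescent marker. Cells from an overnight preculture at OD600 = 1.0 were diluted to OD600 = 0.3 and dispensed at 70 µl into 384-well plates acoustically predosed with drug to a final 10 µM in SM medium. Incubation lasted 24 h, followed by paraformaldehyde fixation, automated confocal imaging and analysis in Harmony. Reported figures are averaged over 3 replicates. Same SeMeCo high-content imaging drug screen: Selleck FDA-approved drugs at 10 µM, 24 h in SM medium, 384-well plates, 3 replicates.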
# [2] = system: Saccharomyces cerevisiae BY4741 SeMeCo community; assay: z-score of subpopulation abundance vs DMSO median, subpopulation auxotrophic for M; higher = larger share of this subpopulation than in DMSO controls; settings: 10 µM; 24 h; SM minimal medium; subpopulation (auxotrophy): M
# In short: (§1)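 Cells of a Saccharomyces cerevisiae BY4741 community, carrying four plasmids that each restored one auxotrophy and encoded a distinct fluorescent protein, were pre-grown overnight to OD600 1.0 and diluted to 0.3. A 70 µl volume was added to 384-well plates acoustically predosed with library drugs (10 µM final) and grown 24 h in minimal SM medium. After paraformaldehyde fixation, automated confocal microscopy was used, with single-auxotroph fluorescent strains for thresholds and autofluorescence correction. The abundance of each subpopulation was scored as a z-score against the vehicle-well median.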
# [3] = system: Saccharomyces cerevisiae BY4741 SeMeCo community; assay: z-score of subpopulation abundance vs DMSO median, subpopulation auxotrophic for L; higher = larger share of this subpopulation than in DMSO controls; settings: 10 µM; 24 h; SM minimal medium; subpopulation (auxotrophy): L
# In short: as §1
# [4] = system: Saccharomyces cerevisiae BY4741 SeMeCo community; assay: z-score of subpopulation abundance vs DMSO median, subpopulation auxotrophic for U; higher = larger share of this subpopulation than in DMSO controls; settings: 10 µM; 24 h; SM minimal medium; subpopulation (auxotrophy): U
# In short: as §1
# [5] = system: Saccharomyces cerevisiae BY4741 SeMeCo community; assay: z-score of subpopulation abundance vs DMSO median, subpopulation auxotrophic for H; higher = larger share of this subpopulation than in DMSO controls; settings: 10 µM; 24 h; SM minimal medium; subpopulation (auxotrophy): H
# In short: as §1
# [6] = system: Saccharomyces cerevisiae BY4741 SeMeCo community; assay: z-score of subpopulation abundance vs DMSO median, subpopulation auxotrophic for LU; higher = larger share of this subpopulation than in DMSO controls; settings: 10 µM; 24 h; SM minimal medium; subpopulation (auxotrophy): LU
# In short: as §1
# [7] = system: Saccharomyces cerevisiae BY4741 SeMeCo community; assay: z-score of subpopulation abundance vs DMSO median, subpopulation auxotrophic for LM; higher = larger share of this subpopulation than in DMSO controls; settings: 10 µM; 24 h; SM minimal medium; subpopulation (auxotrophy): LM
# In short: as §1
# [8] = system: Saccharomyces cerevisiae BY4741 SeMeCo community; assay: z-score of subpopulation abundance vs DMSO median, subpopulation auxotrophic for HM; higher = larger share of this subpopulation than in DMSO controls; settings: 10 µM; 24 h; SM minimal medium; subpopulation (auxotrophy): HM
# In short: as §1
# [9] = system: Saccharomyces cerevisiae BY4741 SeMeCo community; assay: z-score of subpopulation abundance vs DMSO median, subpopulation auxotrophic for HU; higher = larger share of this subpopulation than in DMSO controls; settings: 10 µM; 24 h; SM minimal medium; subpopulation (auxotrophy): HU
# In short: as §1
# [10] = system: Saccharomyces cerevisiae BY4741 SeMeCo community; assay: z-score of subpopulation abundance vs DMSO median, subpopulation auxotrophic for UM; higher = larger share of this subpopulation than in DMSO controls; settings: 10 µM; 24 h; SM minimal medium; subpopulation (auxotrophy): UM
# In short: as §1
# [11] = system: Saccharomyces cerevisiae BY4741 SeMeCo community; assay: z-score of subpopulation abundance vs DMSO median, subpopulation auxotrophic for HL; higher = larger share of this subpopulation than in DMSO controls; settings: 10 µM; 24 h; SM minimal medium; subpopulation (auxotrophy): HL
# In short: as §1
# [12] = system: Saccharomyces cerevisiae BY4741 SeMeCo community; assay: z-score of subpopulation abundance vs DMSO median, subpopulation auxotrophic for HLU; higher = larger share of this subpopulation than in DMSO controls; settings: 10 µM; 24 h; SM minimal medium; subpopulation (auxotrophy): HLU
# In short: as §1
# [13] = system: Saccharomyces cerevisiae BY4741 SeMeCo community; assay: z-score of subpopulation abundance vs DMSO median, subpopulation auxotrophic for HLM; higher = larger share of this subpopulation than in DMSO controls; settings: 10 µM; 24 h; SM minimal medium; subpopulation (auxotrophy): HLM
# In short: as §1
# [14] = system: Saccharomyces cerevisiae BY4741 SeMeCo community; assay: z-score of subpopulation abundance vs DMSO median, subpopulation auxotrophic for HUM; higher = larger share of this subpopulation than in DMSO controls; settings: 10 µM; 24 h; SM minimal medium; subpopulation (auxotrophy): HUM
# In short: as §1
# [15] = system: Saccharomyces cerevisiae BY4741 SeMeCo community; assay: z-score of subpopulation abundance vs DMSO median, subpopulation auxotrophic for LUM; higher = larger share of this subpopulation than in DMSO controls; settings: 10 µM; 24 h; SM minimal medium; subpopulation (auxotrophy): LUM
# In short: as §1
# [16] = system: Saccharomyces cerevisiae BY4741 SeMeCo community; assay: z-score of prototroph abundance vs DMSO median; higher = larger share of this subpopulation than in DMSO controls; settings: 10 µM; 24 h; SM minimal medium; subpopulation (auxotrophy): Prototroph
# In short: as §1
# [17] = system: Saccharomyces cerevisiae BY4741 SeMeCo community; assay: z-score of subpopulation abundance vs DMSO median, subpopulation auxotrophic for HLUM; higher = larger share of this subpopulation than in DMSO controls; settings: 10 µM; 24 h; SM minimal medium; subpopulation (auxotrophy): HLUM
# In short: as §1
SMILES,mean cell size [1],z-score of subpopulation abundance [2],z-score of subpopulation abundance [3],z-score of subpopulation abundance [4],z-score of subpopulation abundance [5],z-score of subpopulation abundance [6],z-score of subpopulation abundance [7],z-score of subpopulation abundance [8],z-score of subpopulation abundance [9],z-score of subpopulation abundance [10],z-score of subpopulation abundance [11],z-score of subpopulation abundance [12],z-score of subpopulation abundance [13],z-score of subpopulation abundance [14],z-score of subpopulation abundance [15],z-score of prototroph abundance [16],z-score of subpopulation abundance [17]
COC(=O)Nc1nc2cc(C(=O)c3ccc(F)cc3)ccc2[nH]1 [Flubendazole],12.19 ± 0.12,-0.07,0.41,-0.99,1.19,-0.32,0.25,0.64,0.34,-0.47,0.98,0.3,-0.42,0.06,0.68,,
N=C(N)NC(=O)c1nc(Cl)c(N)nc1N [Amiloride HCl dihydrate],12.1 ± 0.19,3.23,0.68,,0.83,-3.52,2.66,1.29,,-3.7,0.71,-1.34,0.23,-1.45,-1.62,1.39,-0.95
NCCNc1ccc(NCCN)c2c1C(=O)c1ccncc1C2=O [Pixantrone Maleate],11.8 ± 0.17,-11.8,1.31,2.84,3.74,2.14,-5.3,-5.86,4.69,-7.68,9.63,7.46,-2.2,-5.6,-4.09,3.16,
NNc1nncc2ccccc12 [Hydralazine HCl],11.8 ± 0.14,-0.11,-0.91,0.89,-1.09,-0.18,-0.56,-0.62,0.18,0.37,-0.59,-0.68,0.17,-0.64,-0.97,0.63,
Nc1ccc(S(=O)(=O)Nc2ncccn2)cc1 [Sulfadiazine],12.34 ± 0.084,-0.51,0.86,,-0.65,0.22,-0.04,-0.44,-0.2,-0.04,-0.65,0.31,0,-0.05,,0.05,
Nc1ccc(S(=O)(=O)Nc2ccnn2-c2ccccc2)cc1 [Sulfaphenazole],12.54 ± 0.079,0.25,0.58,0.18,,-0.02,-0.2,-0.42,-0.47,0,-0.02,-0.27,-0.29,-0.72,-0.28,0.15,
CCCNCC(O)COc1ccccc1C(=O)CCc1ccccc1 (centres undefined) [Propafenone HCl],12.36 ± 0.1,-0.38,-0.54,0.55,-0.52,-0.32,0.27,-0.15,0.58,0.94,,-0.61,-0.63,-0.3,0.61,0.15,
O=C(O)c1cc(=O)c2c(OCC(O)COc3cccc4oc(C(=O)O)cc(=O)c34)cccc2o1 [Disodium Cromoglycate],12.1 ± 0.22,-0.6,-1.19,0.66,-0.75,-0.38,-0.12,-0.13,0.68,-0.22,-1.3,-0.29,-0.04,-0.62,-0.55,0.23,
Cc1cccc(Nc2ccccc2C(=O)O)c1C [Mefenamic Acid],12.4 ± 0.21,0.15,0.31,-0.58,-0.41,-0.62,0.12,-0.11,0.29,-0.74,0.24,-0.38,-0.42,-0.64,-0.45,0.48,
CCCc1nn(C)c2c(=O)[nH]c(-c3cc(S(=O)(=O)N4CCN(C)CC4)ccc3OCC)nc12 [Sildenafil Mesylate],12.2 ± 0.17,-0.91,0.21,1.64,-0.01,0.91,-0.29,,1.74,0.21,-0.5,0.05,-0.78,1.55,0.38,-0.95,0.08
CCCCCCCCCC(=O)N[C@@H](Cc1c[nH]c2ccccc12)C(=O)N[C@H](CC(N)=O)C(=O)N[C@@H](CC(=O)O)C(=O)N[C@@H]1C(=O)NCC(=O)N[C@@H](CCCN)C(=O)N[C@@H](CC(=O)O)C(=O)N[C@H](C)C(=O)N[C@@H](CC(=O)O)C(=O)NCC(=O)N[C@H](CO)C(=O)N[C@@H]([C@H](C)CC(=O)O)C(=O)N[C@@H](CC(=O)c2ccccc2N)C(=O)O[C@@H]1C [Daptomycin],12.2 ± 0.16,0.17,0.51,-1.42,1.36,-0.76,1.51,,0.29,-0.81,,1.3,0.48,0.77,,-0.94,-0.99
CCOC(=O)C1=C(C)NC(C)=C(C(=O)OCC)C1c1ccccc1/C=C/C(=O)OC(C)(C)C [Lacidipine],12.5 ± 0.14,3.48,1.08,-3.36,1.2,-2.51,1.6,,,-2.61,-0.42,-0.94,1.17,-0.96,-1.16,0.54,-0.21
CC(=O)Oc1ccc(C(=C2CCCCC2)c2ccc(OC(C)=O)cc2)cc1 [Cyclofenil],12.3 ± 0.17,-1.19,-0.27,0.16,-0.22,-0.48,-1.03,,-0.3,-0.03,0.25,-0.23,0.41,-0.46,-0.06,0.79,-0.2
N#Cc1ccc2[nH]cc(CCCCN3CCN(c4ccc5oc(C(N)=O)cc5c4)CC3)c2c1 [Vilazodone HCl],12.34 ± 0.018,1.09,0.01,-0.4,1.09,-0.14,0.25,0.6,,-0.14,0.87,-0.1,-0.45,0.23,0.66,-0.4,
